Calb FLC – C. albicans growth inhibition with fluconazole, primary screen, CaCi-2 strain, Alamar Blue fluorescence; C. albicans CaCi-2 (fluconazole-resistant clinical isolate) + fluconazole, 48 h; growth inhibition, % (no concentration beside the values); 300,000 tested, 0.57% active; AID 1979, 2009;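 active = growth inhibition above about 58% in most replicates, limit read from the data, passing the limit was not always enough; inconclusive = exactly half the replicates above a set limit; inactive = most replicates below a set limit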;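 note: all wells also contain fluconazole at 8 µg/ml as a sub-toxic cotreatment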
Beta apoptosis – inhibitors of cytokine-induced beta cell apoptosis, primary screen, luminescence; 300,000 tested, 0.8% active; protection from apoptosis, % (no concentration beside the values); AID 435005, 2010; INS-1E cytokine-induced death, ATP luminescence, 48 h; percent of positive-control rescue, neutral wells zero;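 active = Every replicate reaches about 75%, or at least half do and their mean reaches it too, limit read from the data; inconclusive = At least half of replicates reach the limit but their mean does not; inactive = Under half of replicates reach the limit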;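 note: higher means more ATP so stronger rescue from cytokine killing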
Jurkat NFkB inh – inhibitors of induced NF-kB luciferase reporter, primary screen, TCR NF-kB activation inhibitor project, cell-based, luminescence, uHTS; inhibition, % at 4 µM; Jurkat, PMA/ionomycin-induced NF-kB luciferase reporter; 330,000 tested, 0.53% active; in the data active = inhibition above about 50%
697 NFkB inh – inhibitors of PMA/ionomycin-induced NF-kB reporter, 697 cells, primary screen, B-cell NF-kB inhibitor project, cell-based, luminescence, uHTS | 697 B-cell NF-kB luciferase reporter, 16 h | inhibition, % at 4 µM | 330,000 tested, 0.33% active; in the data active = inhibition above about 35%
Shn3 inh set2 – reduction of Shn3 3'UTR firefly luciferase signal, primary screen, Schnurri-3 inhibitor project, cell-based, Clone20 osteoblasts, set 2; Clone20 osteoblast Shn3 3'UTR firefly luciferase, 24 h; inhibition, % at 12.5 µM; 360,000 tested, 0.52% active;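 active = mean inhibition of at least 75% with every replicate also reaching 75%; inconclusive = mean inhibition at least 75% but some replicate below; inactive = mean inhibition below 75%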
Of the large screens only hits and unclear results are named; the others gave an inactive call. An excerpt weighted towards active compounds, which were near 2% of everything screened.

CCOC(=O)C1=C[C@@H](C(C)C)N(S(=O)(=O)c2ccc(C)cc2)[C@H]1c1ccc(C(F)(F)F)cc1	none (no result: Calb FLC, Beta apoptosis, Jurkat NFkB inh, 697 NFkB inh)
COc1ccc(/C=C2\SC(=S)N(CCCC(=O)Nc3ccc(C(=O)O)cc3)C2=O)cc1OC	none
COc1ccc(NC(=O)c2ccco2)cc1NC(=O)c1ccccc1[N+](=O)[O-]	none
C#CC1(O)CCC2C3CCC4=Cc5oncc5CC4(C)C3CCC21C (configuration not stated)	none (no result: Calb FLC, Beta apoptosis, Jurkat NFkB inh, 697 NFkB inh)
Cc1ccc(NC(=O)c2nc(S(=O)(=O)Cc3ccccc3)ncc2Cl)cc1	Beta apoptosis 109.1, Shn3 inh set2 95.1
Cc1ccc(NC(=O)CSc2nnc(-c3ccncc3)o2)cc1	none
Cc1cccc(N2CCN(C(=O)c3ccncc3)CC2)c1C	none
O=C(c1cc2sccc2n1Cc1ccccc1)N1CCN(c2nc3ccccc3s2)CC1	Beta apoptosis 99, Shn3 inh set2 inconclusive
COc1ccc(NS(=O)(=O)c2cccc(NC(=O)c3ccc(S(=O)(=O)N4CCCCCC4)cc3)c2)cc1	Beta apoptosis 99.7, Shn3 inh set2 inconclusive
O=[N+]([O-])c1cccnc1N/N=C/c1ccccc1O	Beta apoptosis 110
O=C(Nc1ccccc1C(=O)Nc1nnc(C(F)(F)F)s1)c1ccccc1Cl	Beta apoptosis 111.9
CCCCC(=O)NC(=S)Nc1cccc(NC(=O)c2ccco2)c1	Calb FLC 89.0
COc1ccc(-c2nc(CN3CCN(c4cc(C)nc(C)c4)CC3)c(C)o2)c2ccccc12	Calb FLC 84.4
COC(=O)C1=C(C)NC2=C(C(=O)c3ccccc32)C1c1cccc(OC)c1 (configuration not stated)	none
O=C(COC(=O)[C@@H]1CC(O)CN1S(=O)(=O)c1ccc(Cl)cc1)NC(=O)NCc1ccccc1 (some centres not stated)	none
Oc1ccc(/C=N/Nc2nccnc2Cl)c(O)c1	Beta apoptosis 75, Shn3 inh set2 inconclusive
Cc1ccc(OCC(=O)NC2=NCCS2)cc1	none
CCN(c1ccccc1)S(=O)(=O)c1ccc(N2CCN(c3ccc(O)cc3)CC2)nc1	none (no result: Calb FLC)
O=C1C(F)=CC(COC(c2ccccc2)(c2ccccc2)c2ccccc2)OC1n1cc(F)c(=O)[nH]c1=O (configuration not stated)	Shn3 inh set2 97.7 (no result: Calb FLC, Beta apoptosis, Jurkat NFkB inh, 697 NFkB inh)
CC(=O)c1cccc(NC(=O)NC2CCCCCCC2)c1	none
COc1ccc(C(=O)C[n+]2cc(-c3ccc(OC)cc3)n3c2CCCC3)cc1	none
CCCc1ccc(Oc2cn[nH]c2-c2ccc(O)cc2O)cc1	Calb FLC 68
CC(/C=N\NC(=O)Cn1c(C)nc2ccccc21)=C\c1ccccc1	Shn3 inh set2 85
CC(C)CN(C(=O)COC(=O)CNC(=O)c1ccccc1F)C1CCS(=O)(=O)C1 (configuration not stated)	Calb FLC 107.4
CCc1ccc(OC)c(S(=O)(=O)Nc2ccc(Cc3ccncc3)cc2)c1	Beta apoptosis 101
COCCCN1C(=O)C(=O)/C(=C(/O)c2ccc(OCC(C)C)cc2C)C1c1cccnc1 (configuration not stated)	Calb FLC 105.9
COc1cc2ccccc2cc1C(=O)OCc1nc2ccsc2c(=O)[nH]1	none (no result: Calb FLC)
N#CCCN(C(=O)COC(=O)CNS(=O)(=O)c1ccc2ccccc2c1)c1ccccc1	none (no result: Calb FLC)
CSc1ccc(S(=O)(=O)Nc2ccc3c(c2)OCCO3)cc1	none
O=C(CNc1cccc2ccccc12)N/N=C/C(Br)=C/c1ccccc1	Shn3 inh set2 91
CC1CCC2(CC1)NC(=O)N(CC(=O)N1CCN(C(=O)c3ccco3)CC1)C2=O (configuration not stated)	none (no result: Calb FLC)
Cc1ccc(N2NC3(CCN(C(N)=O)CC3)NC2=O)cc1	Calb FLC 106.1 (no result: Shn3 inh set2)
CN(C)P(=O)(Nc1cccc2ccccc12)Nc1cccc2ccccc12	Shn3 inh set2 88 (no result: Calb FLC)
COc1ccc(Cl)cc1NC(=S)NC(=O)c1ccco1	none (no result: Calb FLC)
N#Cc1c([N+](=O)[O-])cc([N+](=O)[O-])cc1S(=O)(=O)Cc1ccccc1	Beta apoptosis 113, Shn3 inh set2 95 (no result: Calb FLC)
CC(C)Cc1ccc(-c2cc3nc(NCCCn4ccnc4)ccn3n2)cc1	none (no result: Calb FLC, Beta apoptosis, Jurkat NFkB inh, 697 NFkB inh)
CCCNC(=O)c1cc(C2CCCCN2S(=O)(=O)c2ccccc2)on1 (configuration not stated)	none (no result: Calb FLC, Beta apoptosis, Jurkat NFkB inh, 697 NFkB inh)
CCN=c1scc(-c2ccc3c(c2)NC(=O)CO3)n1N=C1CCCC1	Calb FLC 93
O=C(COC(=O)Cc1ccsc1)Nc1cccc(F)c1	none (no result: Calb FLC)
CCCCCCc1cc2cc(C(=O)Nc3ccccc3)c(=O)oc2cc1O	Beta apoptosis 112
Cc1ccccc1NC(=O)c1nc(S(C)(=O)=O)ncc1Cl	Shn3 inh set2 97.5
CCCn1nc([N+](=O)[O-])c(C(C#N)c2nc3ccccc3s2)c(Cl)c1=O (configuration not stated)	Calb FLC 99.1
Cc1ccc2ccc3ccc(C)nc3c2n1	Beta apoptosis 77.5, Shn3 inh set2 inconclusive (no result: Calb FLC)
Cc1cc(Cl)ccc1OCc1cn2cccnc2n1	Calb FLC 61
COc1cccc(/C=N/Nc2nc3ccccc3n3cnnc23)c1O	Beta apoptosis 119
COC(=O)COc1cccc2c(=O)n(CC(=O)N3CCC(C)CC3)ccc12	none
O=C(O)c1ncc(-c2ccccc2)cn1	none
CCC(C)NS(=O)(=O)c1ccc(NC(=O)c2cccs2)cc1 (configuration not stated)	none
COc1ccc(/C(C)=N/NC(=O)c2cccc(S(=O)(=O)N3CCCC3)c2)c(O)c1	Beta apoptosis 108.7, Shn3 inh set2 88.5
Cn1c2ccccc2c2ccc3c(c21)C(=O)C=CC3=O	Shn3 inh set2 94.4 (no result: Calb FLC, Beta apoptosis, Jurkat NFkB inh, 697 NFkB inh)
NNc1ncnc2scc(-c3ccc(Cl)cc3)c12	Beta apoptosis 94.2
C#CC(=O)CC1(CN(Cc2ccccc2)C(=O)OC(C)(C)C)CCCCC1	none (no result: Calb FLC, Beta apoptosis, Jurkat NFkB inh, 697 NFkB inh)
O=C(CNC(=O)c1ccccc1F)OCc1nc2ccc(Cl)cc2n1CCO	none (no result: Calb FLC)
COc1cccc(OCc2nc3ccccc3c(=O)n2N)c1	Calb FLC 108.2
O=C(CCN1C(=O)/C(=C/c2ccccc2Cl)SC1=S)Nc1cccnc1	none
Cc1ccc(NC(=O)NC2CCCCCCC2)c(C)c1	Calb FLC 112
COc1cccc(CNc2nc(NCC3CC3)nc3ccsc23)c1	Shn3 inh set2 85.8 (no result: Calb FLC, Beta apoptosis, Jurkat NFkB inh, 697 NFkB inh)
Cc1cccc(N2CCN(C(=O)CSCc3c(C)noc3C)CC2)c1C	Shn3 inh set2 85 (no result: Beta apoptosis)
CCc1ccc(-c2nnn(CCC#N)n2)cc1	none
Cc1ccc(NC(=O)C2CCN(S(=O)(=O)c3ccc4c(c3)NC(=O)C(C)S4)CC2)cc1Cl (configuration not stated)	Beta apoptosis 107, Shn3 inh set2 89
COc1cccc(/C=N/Nc2nc3ccccc3[nH]2)c1O	Beta apoptosis 94, Shn3 inh set2 inconclusive
Cc1cccc(C)c1NC(=O)c1nc(S(=O)(=O)Cc2ccccc2)ncc1Cl	Shn3 inh set2 96.3 (no result: Beta apoptosis)
O=C(c1ccc(Cl)c(S(=O)(=O)N2CCOCC2)c1)N1CCCCCC1	none
